# From PubChem BioAssay (NCI)
# About 83,000 compounds went through this panel and 20% of them were active in at least one assay; those are over-represented in the sample as a whole.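 Negative percent growth values reflect cell death: -40 means 40% of the cells present at the start died, and -100 means all died.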 Calls of active or inactive are those of the source. The calls were made as follows: active = growth percent below 10; inactive = the rest.
# Tested on: HL-60(TB) leukemia
# Test: NCI-60 one-dose screen, 48 h (100 = growth as untreated, 0 = no growth, -100 = all killed)
# Details: 10 µM unless noted
row,Structure (SMILES),growth
1,c1ccc2[nH]c(-c3ccc(-c4nccc5c4[nH]c4ccccc45)cc3)nc2c1,-42.1% (active)
2,Cc1ccc(/C=C(\C#N)C(=O)Nc2ncc(Cc3cc(Cl)ccc3Cl)s2)o1,22.5% (inactive)
3,C=C1C(=O)O[C@H]2[C@H]1CCC(/C=N/c1ncc(Br)cc1N)=C\CC[C@@]1(C)O[C@@H]21,-21.4% (active)
4,CN(CCNc1ccc(C(=N)N)cc1)c1ccc(C(=N)N)cc1,91% (inactive)
5,CC1(COc2ccc3c(c2)ncn3-c2ccc3cccc(N4CCC(N)CC4)c3n2)COC1,-46.9% (active)
6,CCOC(=O)c1cc(C(=O)c2cc(OC)cc(OC)c2)n2ncccc12,-21.7% (active)
7,CCOc1nc(-c2ccccc2)cc2c(O)c(C(=O)N/N=C/c3ccc(OC)cc3)[nH]c(=O)c12,65.1% (inactive)
8,O=C(Nc1ncc(Cc2ccccc2Cl)s1)c1ccc2c(c1)OCCO2,-56.8% (active)
9,C[C@H](CCCC(=O)NCC#CCN1CCN(C)CC1)[C@H]1CC[C@H]2[C@@H]3CC[C@@H]4CC(=O)CC[C@]4(C)[C@H]3CC[C@]12C,94.3% (inactive)
10,COc1cccc(-c2nc(-c3ccc(NC(=O)c4ccccc4)cc3)[nH]c2-c2ccnc(Br)c2)c1,-34% (active)
11,CSc1nc2c(c(=O)n1C)CN(Cc1ccccc1)C(=O)CN2,84.9% (inactive)
12,O=C(O)Cc1cc(=O)[nH]n(-c2ccccc2)c1=O,95.3% (inactive)
13,C=C1C(=O)O[C@H]2[C@H]1CC/C(COC(=O)NCc1ccc(Cn3c(=O)sn(CCCCl)c3=O)cc1)=C\CC[C@@]1(C)O[C@@H]21,-50.6% (active)
14,COc1ccc(C2=NN(C(N)=S)C(c3ccc4c(c3)OCO4)C2)cc1 (stereo not given),30.4% (inactive)
15,CC(C)NS(=O)(=O)/N=C1\NC(=O)NC1=C(Cl)Cl,55.6% (inactive)
16,O=c1[nH]c(-c2ccccc2)nc2sc3cc(O)ccc3c12,-33.5% (active)
17,O=C(O)COc1c(Cl)cc([N+](=O)[O-])cc1Cl,87.1% (inactive)
18,Fc1c[c-]c(-c2ccccn2)c(F)c1.[CH3-].[Pt+2].c1ccc(P(C[PH+](c2ccccc2)c2ccccc2)c2ccccc2)cc1,-24.2% (active)
19,O=C(O)CCN1CCN(c2cccc(Cl)c2)CC1,97% (inactive)
20,O=C(Nc1cccc2ccccc12)c1cc2ccccc2cc1O,9.13% (active)

row,Structure (SMILES),growth
1,CCCOC(=O)c1ccc2c(c1)[N+](=O)C(C(=O)c1ccccc1)=C(C(F)(F)F)[N+]2=O,-71.6% (active)
2,Cn1ccnc1C(=O)/C=C/c1ccc(C(=O)Nc2ccccc2F)cc1,5.22% (active)
3,Fc1ccc(Nc2nc(Nc3ccc(-c4nc5ccccc5[nH]4)cc3)c3cn[nH]c3n2)cc1,91.4% (inactive)
4,CC1=CC=C(NC(=O)/C=C/c2ccccc2)CC1Nc1nccc(-c2cccnc2)n1 (stereo not given),-0.0857% (active)
5,Cc1ccc(NCCNCC(C)(C)O)c2c(=O)c3ccc(Cl)cc3sc12,-48.3% (active)
6,O=C(Nc1ccc(/C=C2\SC(=O)N(Cc3ccc(OC(F)(F)F)cc3)C2=O)cc1)c1ccc(Cl)c([N+](=O)[O-])c1,71.3% (inactive)
7,NC(=O)NN=C(C1CC1)C1CC1,62.2% (inactive)
8,COc1ccc(Cn2cc3c(c2)-c2oncc2CC3)cc1,24.5% (inactive)
9,COc1ccc2c(c1)C(=O)c1c-2c(=O)n(CCCCCCC(=O)NO)c2ccccc12,12.7% (inactive)
10,N=C(N)c1ccc(-c2ccc(-c3ccccc3)s2)nc1,16.6% (inactive)
11,CCN(CC)CCCNc1nc2ccccc2c2c(=O)c3cc(Cl)ccc3sc12,64.5% (inactive)
12,COc1cccc(-c2nn(-c3ccccc3)cc2-c2ccnc(NCCCNS(=O)(=O)c3ccccc3)c2)c1,16% (inactive)
13,O=C(O)C1[S][Sb]([CH](C(=O)O)[CH](C(=O)O)[Sb]2[S]C(C(=O)O)C(C(=O)O)[S]2)[S]C1C(=O)O (stereo not given),94.3% (inactive)
14,Brc1ccc2c(c1)c(-c1nc(-c3c[nH]c4ncccc34)cs1)cn2CCCN1CCCCC1,13.3% (inactive)
15,CC(C)[N+]1(C)C2CC[C@@H]1CC(OC(=O)C(CO)c1ccccc1)C2 (stereo not given in full),107% (inactive)
16,CCS(=O)(=O)Nc1cccc(Nc2c3cccc(C)c3nc3c(C)cccc23)c1OC,-16.4% (active)
17,ClC(Cl)c1nc(-c2ccccc2)nc2cc(-c3ccccc3)nn12,94.9% (inactive)
18,COc1ccc(CNc2c3ccccc3nc3ccccc23)cc1F,12.9% (inactive)
19,CC1(C)OC2[C@@H](CNC(=O)NC(=O)NC(=O)CI)O[C@@H](n3cnc4c(NC(=O)Nc5ccccc5)ncnc43)[C@H]2O1 (stereo not given in full),77.2% (inactive)
20,CC1CC(O)C2C3(C)CCCC2(COC3=O)C12CCC1(CCOC1=O)O2 (stereo not given),121% (inactive)
